Source: PubChem
RE007 growth inh – qHTS Assay for Inhibitors of the HIV-1 protein Vpr. Potency, µM (titrated, usually from 92.2 µM), for the others: at the top dose activity change, negative = less growth, usual class: inhibitors. S. pombe RE007 Vpr strain, BacTiter-Glo ATP luminescence, 24 h. hit rate 0.21% among 360,000. AID 651644, 2012; active = well fitted falling curve with a large enough effect; inconclusive = small, poorly fitted or top-dose-only effect; inactive = no such curve, though single readings can be large or run the other way; note: potency is the fitted concentration of half-maximal effect; % is set by controls: 0 for no effect and ±100 for the full control effect; nearly all actives have a fitted effect of over 50% in size
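Fission yeast RE007 carrying one integrated HIV-1 vpr copy, seeded at OD 0.01 in PMG+AL medium with 23 nL pinned compound. Grown 24 h at 30 degrees; viability read by BacTiter-Glo luminescence after 5 min.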
Tb PYK inh – qHTS of Trypanosoma Brucei Inhibitors; pyruvate kinase (Trypanosoma brucei), Q57TT1; TbPYK enzyme, Kinase-Glo Plus ATP luminescence, 45 min; Potency, µM (highest dose often 76.8 µM), inactives show at the top dose activity, negative = inhibition, actives largely listed as inhibitors; hit rate 0.12% among 410,000; note: potency is the fitted concentration of half-maximal effect; % is set by controls: 0 for no effect and ±100 for the full control effect; nearly all actives have a fitted effect of over 50% in size
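Assay buffer: 50 mM TEA pH 7.2, 100 mM KCl, 10 mM MgCl2, 0.05% BSA, 0.01% Tween-20. Pyruvate kinase from T. brucei plus substrate met compound, then ADP (130 uM final). Luminescence was read post 45 min RT.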
Giardia FBPA inh – qHTS Assay for Inhibitors of Fructose-1,6-bisphosphate Aldolase from Giardia Lamblia | A8B2U2 | purified Giardia FBPA | Potency, µM (titrated, usually from 59.6 µM), without a hit: top-dose activity, negative = inhibition, actives largely listed as inhibitors | hit rate 0.71% among 290,000; note: potency is the fitted concentration of half-maximal effect; % is set by controls: 0 for no effect and ±100 for the full control effect; nearly all actives have a fitted effect of over 55% in size
Target sequence (A8B2U2 whole entry, looked up): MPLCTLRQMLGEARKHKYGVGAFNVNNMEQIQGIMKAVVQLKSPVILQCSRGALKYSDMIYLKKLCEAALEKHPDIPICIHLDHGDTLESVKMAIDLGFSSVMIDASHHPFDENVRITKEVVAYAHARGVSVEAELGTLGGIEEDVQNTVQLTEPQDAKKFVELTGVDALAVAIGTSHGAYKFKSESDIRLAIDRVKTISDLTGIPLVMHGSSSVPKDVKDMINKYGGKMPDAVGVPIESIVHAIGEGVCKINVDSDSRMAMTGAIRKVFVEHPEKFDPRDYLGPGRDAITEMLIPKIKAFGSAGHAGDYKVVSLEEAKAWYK
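40 nM FBPA preincubated 10 min at RT with compound (up to 57.5 uM final), then substrate plus GAPDH/TPI/NAD/arsenate coupling and diaphorase/resazurin added. Fluorescence read after 20 min at RT, 525/598 nm.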
LmPK inh – qHTS Assay for Inhibitors of Leishmania Mexicana Pyruvate Kinase (LmPK); Potency, µM (highest dose often 57.5 µM), for inactives: top-dose activity change, negative = inhibition, hits mostly inhibitors; Q27686; AID 1721, 2009; hit rate 0.37% among 290,000; purified LmPK, Kinase-Glo ATP luminescence, 1 h; note: potency is the fitted concentration of half-maximal effect; % is set by controls: 0 for no effect and ±100 for the full control effect
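ATP generated from ADP (0.1 mM) and PEP (0.5 mM) by 0.1 nM LmPK over 1 h at room temperature (pH 7.2 imidazole buffer) was detected by coupled luciferase luminescence. Values were normalized to uninhibited and no-enzyme wells.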
Shiga inhibitor – A qHTS for Small Molecule Inhibitors of Shiga Toxin; Vero cells, Shiga toxin protein synthesis inhibition reporter; inhibition, % at 38.7 µM; AID 2315, 2010; hit rate 9.2% among 290,000; in the data active = inhibition mostly above about 28%, no sharp cut-off; inactive = mostly below about 43%; note: 0% is about no effect
Cycloheximide cs – Cycloheximide Counterscreen for Small Molecule Inhibitors of Shiga Toxin. cell reporter, cycloheximide protein synthesis inhibition counterscreen. max response, %. hit rate 12% among 300,000. AID 2314, 2010; in the data active = max response mostly above about 13%, no sharp cut-off; inactive = mostly below about 14%; note: read at 38.3 µM for the half of the compounds with a filed dose; 0% is about no effect
* = called active by the depositor; ? = inconclusive; nt = not tested or not shown; + = active, no number. The entries come from a sample that favours hits as a whole. Unless noted, calls come from the whole dose curve; as a rule, active = well fitted curve in the direction sought with a large enough effect; inconclusive = small, poorly fitted or top-dose-only effect, or another doubt; inactive = no such curve, though single readings can be large; an effect the other way counts as inactive or inconclusive.

SMILES	RE007 growth inh	Tb PYK inh	Giardia FBPA inh	LmPK inh	Shiga inhibitor	Cycloheximide cs
CC(O/N=C(\N)c1ccccc1)C(=O)Nc1cccc(C(F)(F)F)c1 (stereo unspecified)	-6%	2%	nt	nt	nt	nt
Cc1c(C(=O)NN2CCCCC2)nn(-c2ccc(Cl)cc2Cl)c1-c1ccc(Cl)cc1	nt	-5%	nt	nt	nt	nt
O=C(Cc1ccc(Br)cc1)Nc1ccc2[nH]ncc2c1	-11%	2%	-3%	1%	nt	-1
Fc1ccc(C2=CSC3=NCCN23)cc1	3%	3%	-9%	-1%	8	10
Cc1c(NCc2cc(Cl)cc(Cl)c2O)c(=O)n(-c2ccccc2)n1C	-8%	1%	-2%	-8%	-10	-3
C/C(=N\NC(=O)c1ccc([N+](=O)[O-])c(C)c1)c1ccccc1Cl	5%	-3%	-5%	2%	57*	28*
CNC(=S)NNC(=O)c1ccc2c(c1)OCO2	13%	-4%	-21%	1%	52*	9
Cc1c(C(=O)N2CCC[C@H]2CO)oc2c(F)cccc12	-1%	-1%	10%	-4%	36*	24*
CCN(C(=O)COC(=O)c1cccnc1Nc1ccccc1F)C1CCS(=O)(=O)C1 (stereo unspecified)	-3%	-2%	21%	?	54*	62*
Cn1c(=O)[nH]c(=O)c2c1nc1n2CC(O)CN1c1ccccc1 (stereo unspecified)	4%	2%	14%	1%	-7	-3
COC(=O)c1cccnc1	nt	-3%	5%	nt	21	-5
CCOc1ccc(C(=O)NCC(c2cccs2)S(=O)(=O)c2ccccc2)cc1 (stereo unspecified)	nt	-1%	nt	nt	nt	nt
Cc1cn2c(=O)cc(COc3cccc(NC(=O)c4ccccc4C)c3)nc2s1	nt	-3%	nt	nt	nt	nt
C/C=C/COC(=O)c1[nH]c2c(c1C)C(=O)CC(c1ccc(N(C)C)cc1)C2 (stereo unspecified)	8%	-4%	-21%	1%	20	23*
O=S1(=O)C=C(Sc2nc3ccccc3s2)c2ccccc21	10µM*	2%	1%	-7%	76*	77*
O=C(CN1C(=O)CSc2ccccc21)Nc1ccc2c(c1)OCCO2	-3%	0%	-2%	0%	54	29*
Cc1cc(-c2nnc(CCC(=O)NC(C)c3ccc(F)cc3)o2)no1 (stereo unspecified)	1%	4%	3%	2%	43	10
Cc1ccc2c(Cl)c(C(=O)Nc3cc(C)on3)sc2c1	9%	1%	2%	-3%	78*	31*
COc1ccccc1N1CCN(S(=O)(=O)c2ccc(Cl)s2)CC1	0%	0%	8%	-13%	27	16*
CC(C)(C)c1ccc(C(=O)NC(=O)COC(=O)c2ccc(Br)o2)cc1	-9%	-3%	nt	nt	nt	nt
COCCN(C(=O)Nc1ccc(OC)cc1)c1nc2ccccc2s1	9%	4%	-8%	2%	42*	18*
Cc1cccc(N2CCN(C(=O)c3ccc(NC4=NC5CS(=O)(=O)CC5S4)cc3)CC2C)c1 (stereo unspecified)	-7%	-3%	nt	15%	-4	-2
O=C(Nc1ccc(-c2ccc(N3CCCCC3)nn2)cc1)c1ccco1	?	7%	nt	nt	nt	nt
O=C(N/N=C/c1cccc(Oc2ccccc2)c1)c1ccccc1F	nt	nt	-3%	6%	+	73*
c1csc(Cn2nnnc2CN2CCN(c3nc4ccccc4s3)CC2)c1	6%	-2%	5%	-10%	-13	-2
SMILES	RE007 growth inh	Tb PYK inh	Giardia FBPA inh	LmPK inh	Shiga inhibitor	Cycloheximide cs
COc1ccc(-c2nc(-c3cccnc3)no2)cc1	-10%	-3%	3%	-15%	59*	45*
N#Cc1cc(NC(=O)c2ccc(F)cc2)c(=O)n2c1[nH]c1ccccc12	nt	nt	-4%	-1%	-5	-4
C=CCc1c(C)nc(-c2ccccc2)nc1N/N=C/c1ccncc1	-11%	1%	-8%	6%	30	23*
NC(=O)c1ccc2nc(-c3ccc(Oc4ccc(Cl)cc4)cc3)[nH]c2c1	nt	nt	-12%	nt	45*	16
O=C(O)c1c2c(nc3ccccc13)/C(=C/c1ccc(OC(F)F)cc1)CCC2	2%	-1%	-2%	9%	58*	23*
C=CCc1cccc(CNc2cnc3ccccc3c2)c1O	-4%	-10%	6%	-1%	20*	17*
S=c1c2c(nc3nc[nH]n13)CCC2	?	-29%	2.5µM*	-4%	-5	-1
Cc1cccc(-c2nnc(-c3cccc(NC(=O)Cc4cccs4)c3)o2)c1	2%	1%	-2%	2%	13	20*
CCC1CCc2nc3sc(C(=O)Nc4ccc(C)cc4C)c(N)c3cc2C1 (stereo unspecified)	nt	-1%	nt	nt	nt	nt
CCC(=O)OCCCCCCOc1ccc(C(=O)O)cc1	1%	-11%	-1%	0%	-5	1
C=C1CC2C(=O)N(Cc3ccccc3)C(C(=O)O)C1N2C(=O)OC(C)(C)C (stereo unspecified)	nt	nt	-1%	nt	10	-1
CC(=O)OC1CC2(C)/C(=N\O)CCC2C2CCc3cc(O)ccc3C12 (stereo unspecified)	-11%	8%	12%	1%	-15	-4
O=C(/C=C/c1ccco1)Nc1cccnc1	5%	-12%	-18%	?	47	21*
Cc1ccc(-n2ncc3c(SCc4ccccc4)ncnc32)cc1	21%	-12%	2%	-5%	20	20*
C#CCSc1nnc(-c2sc(-c3ccccc3)nc2C)n1C	2%	-22%	-1%	5%	18	18*
Cc1cn2c(=O)cc(COc3ccccc3NC(=O)c3ccccc3C)nc2s1	nt	-5%	nt	nt	nt	nt
O=C(Cc1ccc(Br)cc1)Nc1nc2ccccc2[nH]1	1%	-1%	1%	-2%	22	14*
CCCc1cc(=O)oc2cc(C)cc(OC(C)C(=O)NCC(O)c3ccccc3)c12 (stereo unspecified)	5%	5%	8%	5%	-3	1
O=C(NCc1ccccc1F)C1CCN(c2nnc(-n3cccc3)s2)CC1	nt	-2%	nt	nt	nt	nt
C#C[C@]1(OC(C)=O)CCC2C3CCC4=CC(=O)CCC4C3CC[C@]21C (stereo partly specified)	nt	nt	5%	nt	nt	nt
CCN(CC)CCOC(=O)c1c(C)oc2ccc(OC)cc12	-17%	0%	-9%	-1%	61*	17
Cc1ccc2c3c(cccc13)-c1ccccc1C2=O	0%	1%	1%	-2%	14	28*
CCOc1nc(-c2ccc(OC)cc2)ccc1-c1noc(-c2ccncc2)n1	11%	2%	7%	7%	-2	-3
Cc1ccc(N(O)C(=O)NCCCCNC(=O)N(O)c2ccc(C)cc2)cc1	-8%	-1%	-4%	-9%	52*	36*
